Source: PubChem (National Center for Advancing Translational Sciences (NCATS))
Hits are enriched below; roughly 7.6% of the tested compounds scored in any of these assays.
Giardia kill – Small Molecules that selectively kill Giardia lamblia: qHTS. Giardia lamblia trophozoite viability. 340,000 compounds, 0.15% hits. activity change, % at 7.66 µM, hits read low; in the data active means activity change below about -80%; inconclusive means between about -30% and that limit;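 further: parasites exposed to compound for two days anaerobically before the ATP read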
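Each well holds 100 Giardia trophozoites and compound. After two days (48 hrs) at 37 deg C in anaerobic conditions, ATP is quantified by luminescence.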
p53 reactivation – qHTS assay for re-activators of p53 using a Luc reporter | H1299 p53-A138V BP100-luciferase reporter, luminescence, 24 h | 320,000 compounds, 0.063% hits | Potency, µM (top dose mostly 92.2 µM), most hits filed as activators | AID 504706, 2011; further: nearly all actives have a fitted effect of over 45% in size
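H1299 (p53-null), stable ts p53-A138V + BP100-Luc; 1000 cells/well, Opti-MEM/10% FBS; cpd 4 pt, 1:5; 24 h, 37 deg C, 5% CO2; detection reagent 10 min RT; luminescence.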
ELG1 repair inh – qHTS screen for small molecules that inhibit ELG1-dependent DNA repair in human embryonic kidney (HEK293T) cells expressing luciferase-tagged ELG1. Potency, µM (series often up to 46.1 µM), hits mostly inhibitors. 330,000 compounds, 2.3% hits. HEK293T ELG1-luciferase reporter, luminescence, 16 h; DNA damage induced by 5-fluorouridine; further: nearly all actives have a fitted effect of over 55% in size
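HEK293T cells expressing luciferase-tagged ELG1 (2,000/well) received 5-Fluorouridine plus compound or DMSO for 16 hr at 37 °C. Luciferase was read by ONE-Glo luminescence after 30 min at room temperature.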
VP16 counter – VP16 counterscreen qHTS for inhibitors of ROR gamma transcriptional activity | Drosophila S2 Gal4-VP16 UAS-luciferase, luminescence, 20 h | Potency, µM (top dose mostly 53.6 µM), actives largely listed as inhibitors | 310,000 compounds, 3.5% hits | AID 2546, 2010;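 further: Gal4-VP16 expression switched on by copper sulfate through the metallothionein promoter; nearly all actives have a fitted effect of over 50% in size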
BRCA1 expr up – qHTS Assay to Identify Small Molecule Activators of BRCA1 Expression; MCF7-BRCA1-FFLuc reporter, luminescence, 48 h; response scale: scaled: vehicle 0%, 10 µM genistein 100%; Potency, µM (series often up to 46.1 µM), most hits filed as activators; 380,000 compounds, 1.1% hits; further: nearly all actives have a fitted effect of over 80% in size
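Quantitative HTS in MCF7 cells stably reporting BRCA1 expression via firefly luciferase. Compound treatment lasts 48 h at 37 °C in phenol-red free MEM. Activation is expressed relative to genistein at 10 microM and DMSO.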
RORgamma inh – qHTS for inhibitors of ROR gamma transcriptional activity; Potency, µM (highest dose often 53.6 µM), most hits filed as inhibitors; 310,000 compounds, 5.4% hits; Drosophila S2 Gal4-RORgamma UAS-luciferase reporter, 20 h; further: nearly all actives have a fitted effect of over 60% in size
Target sequence (P51450 whole entry, looked up, the tested form may be a part): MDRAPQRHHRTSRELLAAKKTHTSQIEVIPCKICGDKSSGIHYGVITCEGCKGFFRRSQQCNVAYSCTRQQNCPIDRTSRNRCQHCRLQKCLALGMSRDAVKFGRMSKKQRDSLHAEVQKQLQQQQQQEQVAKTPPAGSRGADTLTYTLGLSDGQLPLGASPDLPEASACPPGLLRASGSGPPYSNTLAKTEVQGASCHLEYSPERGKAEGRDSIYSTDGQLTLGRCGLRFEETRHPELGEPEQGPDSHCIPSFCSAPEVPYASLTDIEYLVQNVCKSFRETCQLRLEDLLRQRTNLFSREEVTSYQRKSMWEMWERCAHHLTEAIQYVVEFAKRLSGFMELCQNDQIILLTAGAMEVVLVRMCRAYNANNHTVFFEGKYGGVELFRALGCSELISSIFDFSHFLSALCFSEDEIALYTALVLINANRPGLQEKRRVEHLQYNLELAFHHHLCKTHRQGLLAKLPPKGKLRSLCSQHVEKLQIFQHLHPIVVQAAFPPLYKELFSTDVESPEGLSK
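Schneider cells (Drosophila), stable Gal4 DBD–ROR gamma + UAS-luc; 1 hr cmpd preincubation; Cu2+ induction 700 uM final; 20 hr ambient; luminescence.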
Each line names hits and unclear results; the compound was inactive in the other large screens. Unless noted, the call rests on the fitted dose curve; in most records, active means well fitted curve in the direction sought with a large enough effect; inconclusive means small, poorly fitted or top-dose-only effect, or another doubt; inactive means no such curve, though single readings can be large; an effect the other way counts as inactive or inconclusive.

O=C(c1ccc(CSc2nc3ccncc3[nH]2)cc1)N1CCN(c2cccc(Cl)c2)CC1	ELG1 repair inh 26µM, VP16 counter 11µM, RORgamma inh inconclusive
CCc1nnc(NC(=O)CN2CCN(Cc3cccc(Cl)c3)CC2)s1	VP16 counter inconclusive, RORgamma inh 2.5µM
COc1cc(Br)cc(/C=C/c2ccc3cccc(O)c3n2)c1OC	VP16 counter inconclusive, RORgamma inh 2.5µM
O=C(CCN1CCN(C(c2ccccc2)c2ccccc2)CC1)N/N=C/c1ccc(O)cc1	none
COc1ccccc1C(=O)NCC(=O)OCC(=O)N1CC(C)OC(C)C1 (centres undefined)	none (no result: VP16 counter, RORgamma inh)
CC(=NNc1nc2ccccc2s1)c1ncccn1	none (no result: p53 reactivation, ELG1 repair inh, VP16 counter, RORgamma inh)
COc1ccc(CNC(=O)c2cc3c(C)nc4ccccc4c3o2)c(OC)c1	ELG1 repair inh 5.8µM, VP16 counter inconclusive, RORgamma inh inconclusive
COc1ccccc1NC(=O)c1nc(S(=O)(=O)Cc2ccccc2)ncc1Cl	ELG1 repair inh inconclusive, VP16 counter 5.01µM, RORgamma inh 7.08µM
CC(C)CN1CCN(Cc2cnc(-c3ccc(Cl)cc3)nc2)CC1CCO (centres undefined)	none
Cc1cc(C(=O)N/N=C/c2ccccc2)c(C)o1	ELG1 repair inh inconclusive
C=CCn1c(SCN2C(=O)c3ccccc3C2=O)nc2ccc(Cl)cc2c1=O	VP16 counter 7.9µM, RORgamma inh 8.9µM
CC(C)(C)OC(=O)NCCCC[C@H](NC(=O)c1nc[nH]c1C(=O)NC(c1ccccc1)c1ccccc1)C(=O)OC(C)(C)C	VP16 counter inconclusive, RORgamma inh 10µM
N/C(=N\OC(=O)c1ccc([N+](=O)[O-])cc1)c1cccnc1	p53 reactivation inconclusive, ELG1 repair inh inconclusive, VP16 counter inconclusive, BRCA1 expr up inconclusive, RORgamma inh inconclusive
CC(C)C(=O)NC(c1ccc(Cl)cc1Cl)c1ccc2cccnc2c1O (centres undefined)	VP16 counter 3.16µM, RORgamma inh 4.47µM (no result: p53 reactivation)
CCOc1ccc(C(C)=O)cc1COC(=O)c1ccc2c(c1)NC(=O)CS2	ELG1 repair inh 16µM (no result: VP16 counter, RORgamma inh)
CC1CC(C)(C)NC(=S)N1CCCC(=O)Nc1ccc(F)cc1 (centres undefined)	VP16 counter inconclusive, RORgamma inh 13µM
Cc1nn2c(-c3ccccc3)ccnc2c1-c1ccccc1	p53 reactivation inconclusive, ELG1 repair inh inconclusive, BRCA1 expr up 7.08µM
O=C(CNC(=O)OCc1ccccc1)NC1CCCCCCC1	none
COc1ccc(C(CCNCc2ccc(N(C)C)cc2)c2ccccc2OC)cc1 (centres undefined)	none
CCC(=O)NC(c1ccc(Cl)cc1Cl)c1ccc2cccnc2c1O (centres undefined)	ELG1 repair inh inconclusive, VP16 counter inconclusive (no result: p53 reactivation)
Cc1cccc2sc(NNC(=O)c3ccc(S(=O)(=O)N4CC(C)CC(C)C4)cc3)nc12 (centres undefined)	ELG1 repair inh inconclusive, VP16 counter 1.41µM, RORgamma inh 0.708µM
Cc1cc(C)c2nc(C(F)(F)F)nc(N3CCN(C(=O)c4ccco4)CC3)c2c1	VP16 counter 0.891µM, RORgamma inh 1µM (no result: p53 reactivation, ELG1 repair inh)
COc1cc(OC)c(OC)cc1/C=N/Nc1nc2ccccc2[nH]1	ELG1 repair inh inconclusive
S=c1[nH]nc(COc2ccc(Cl)cc2)n1Cc1ccccc1	VP16 counter inconclusive, RORgamma inh 2.5µM
Cc1ccc(-c2cc(C(F)(F)F)n3ncc(C(=O)N4CCCc5ccccc54)c3n2)cc1	none
Cc1cc(C(=O)N/N=C/C=C/c2ccccc2)c(C)o1	VP16 counter 11.2µM, RORgamma inh 7.94µM
CC(C)N=C1NN=C(c2cccs2)CS1	ELG1 repair inh inconclusive, BRCA1 expr up inconclusive, RORgamma inh 13µM
COc1cccc(NC(=O)C2(C)CCN2Cc2ccccc2OC(F)F)c1 (centres undefined)	none (no result: Giardia kill, p53 reactivation, ELG1 repair inh, VP16 counter, RORgamma inh)
FC(F)(F)c1cccc(Sc2nc(-c3ccccc3)nnc2C(F)(F)F)c1	VP16 counter inconclusive, RORgamma inh 3.5µM
CS(=O)(=O)N1CCC(C(=O)N2CCC(Cc3ccccc3)CC2)CC1	none
Cc1cc2ncn(CS(C)(=O)=O)c2cc1C	none
COc1cc(OC)c2cc(C(=O)N/N=C/c3ccccc3O)[nH]c2c1	VP16 counter 5.62µM, RORgamma inh 6.31µM
Cc1cccc(NC(=S)N=Nc2c(O)n(C)c3ccc(S(=O)(=O)N4CCOCC4)cc23)c1	VP16 counter 0.71µM, RORgamma inh 0.13µM
CCC(=O)NC(=S)Nc1cccc(-c2nc3ncccc3o2)c1	RORgamma inh 13µM
O=C(Nc1ccc(N2CCCC2)c(Cl)c1)c1cccnc1	p53 reactivation inconclusive, ELG1 repair inh inconclusive, RORgamma inh inconclusive
CCN(CC)C(=O)C1=C(C)N(Cc2ccc(F)cc2)C(=O)C(CC(=O)NC2CCCCC2)C1 (centres undefined)	none (no result: Giardia kill, p53 reactivation, ELG1 repair inh, VP16 counter, RORgamma inh)
O=c1[nH]c2cccc(Cl)c2c2ccccc12	none (no result: Giardia kill, p53 reactivation, ELG1 repair inh, VP16 counter, RORgamma inh)
O=C(NNC1=NCCC1)c1cccc(S(=O)(=O)N2CCCC2)c1	VP16 counter inconclusive, RORgamma inh 8.9µM
Cc1ccc(S(=O)(=O)N(C)C)cc1NC(=S)NC(C)CCCC(C)C (centres undefined)	VP16 counter inconclusive, RORgamma inh 18µM
O=C(NNc1nc2c(F)cccc2s1)C1COc2ccccc2O1 (centres undefined)	none
O=C(NCCc1ccccc1)c1ccccc1Cl	ELG1 repair inh inconclusive, VP16 counter 7.9µM, RORgamma inh 8.9µM
O=C(O)CC1(CC(=O)N2CCN(CCO)CC2)CCCC1	none
COc1cccc2sc(NNC(=O)C3COc4ccccc4O3)nc12 (centres undefined)	ELG1 repair inh inconclusive, RORgamma inh 3.5µM
CC(=O)NC(=S)Nc1ccccc1N1CCCCC1	VP16 counter 7.1µM, RORgamma inh 2.5µM
CC(C)Oc1ccc(C(=O)Nc2nnc(C3=COCCO3)o2)cc1	ELG1 repair inh inconclusive (no result: VP16 counter, RORgamma inh)
CCCCCC(=O)Nc1ccc(N2CCN(CC)CC2)c(Cl)c1	p53 reactivation inconclusive, ELG1 repair inh inconclusive, VP16 counter inconclusive
